# RECQ1 helicase = blocks DNA unwinding by human RECQ1; RECQ1 DNA unwinding, red fluorescence kinetic read; 240,000 tested, 0.54% active; P46063; Potency, µM (series often up to 57.3 µM), for the others: at the top dose activity, negative = inhibition, actives largely listed as inhibitors;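 also: plate controls were vehicle for no effect and no enzyme for full effect; nearly all actives have a fitted effect of over 30% in size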
#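 RECQ1T1 50 nM; forked duplex (20 bp + 30-nt ss tails) 200 nM, ATP 2 mM final; pH 8.0, 2 mM MgCl2, 2.5 ug/ml poly(dI-dC); 15 min compound preincubation; discontinuous kinetic read over 2 h at RT.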
# L3MBTL1 inh = blocks human L3MBTL1; Q9Y468; AlphaScreen L3MBTL1–H3K9me1 peptide binding; Potency, µM (top dose mostly 57.1 µM), for inactives: at the top dose activity, negative = inhibition, most hits filed as inhibitors; 230,000 tested, 0.66% active; AID 485360; also: nearly all actives have a fitted effect of over 60% in size
#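 L3MBTL1 (50 nM) pre-complexed 30 min with biotinylated H3(1-15)K9me1 peptide (75 nM), then compounds added for 30 min at room temperature; AlphaScreen streptavidin donor/nickel chelate acceptor beads (10 ug/mL final) read after 30 min dark incubation.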
# APE1 inh = inhibitors of human APE1 endonuclease; P27695; recombinant APE1, TAMRA/BHQ-2 abasic DNA cleavage fluorescence; Potency, µM (series often up to 65.8 µM), for inactives: top-dose activity change, negative = inhibition, hits mostly inhibitors; 350,000 tested, 0.35% active;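 also: plate controls were vehicle for no effect and reference inhibitor for full effect; nearly all actives have a fitted effect of over 55% in size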
#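 Compound pre-exposure to 0.75 nM APE1, 15 min at ambient temperature. Reaction initiated with 50 nM TAMRA/BHQ-2 THF substrate, read immediately in kinetic mode, 525 nm excitation, 598 nm emission.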
# BLM helicase inh = inhibitors of human Bloom syndrome helicase BLM | P54132 | recombinant BLM DNA unwinding, fluorescence dequenching | Potency, µM (series often up to 56.1 µM), for inactives: top-dose activity change, negative = inhibition, usual class: inhibitors | 350,000 tested, 0.2% active | AID 2528;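 also: plate controls were vehicle for no effect and no enzyme for full effect; nearly all actives have a fitted effect of over 35% in size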
# KDM4E inh = blocks human JMJD2E demethylase activity | B2RXH2 | JMJD2E catalytic domain, FDH-coupled NADH fluorescence (FDH is formaldehyde dehydrogenase) | Potency, µM (titrated, usually from 57.1 µM), for the others: at the highest dose activity change, negative = inhibition, most hits filed as inhibitors | 230,000 tested, 1.6% active | AID 2147; active = well fitted inhibition curve with a large enough effect, not every such curve was filed as active; inconclusive = small, poorly fitted or top-dose-only effect, or another doubt; inactive = no such curve, though single readings can be large or run the other way;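 also: 0% = wells with enzyme and -100% = buffer wells without enzyme; nearly all actives have a fitted effect of over 50% in size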
# * marks the source's active call; other numbers are inactive results; i = inactive; ? = inconclusive; . = no result shown; ! = a repeat was not active. The sample as a whole holds a higher share of hits than the screen did. Unless noted, calls follow the shape of the dose curve; as a rule, active = well fitted curve in the direction sought with a large enough effect; inconclusive = small, poorly fitted or top-dose-only effect, or another doubt; inactive = no such curve, though single readings can be large; an effect the other way counts as inactive or inconclusive. Unless noted, % is scaled to controls: 0 for no effect and ±100 for the full control effect; potency is read from the fitted curve at half-maximal effect.
SMILES,RECQ1 helicase,L3MBTL1 inh,APE1 inh,BLM helicase inh,KDM4E inh
COc1cccc(CNC(=O)Cn2ncc3c4ccccc4n(C)c3c2=O)c1,.,.,.,-6%,.
CCOC(=O)c1cc[n+](CC(=O)c2ccc(F)cc2)cc1,-15%,22%,9%,-10%,32µM*
COc1ccc(C(=O)COC(=O)c2ccc(-n3cnnn3)cc2)c(OC)c1,.,5%,12%,.,.
C=CC(C)(C)c1[nH]c2ccccc2c1C1=C(O)C(=O)C(c2c[nH]c3c(CC=C(C)C)cccc23)=C(O)C1=O,10µM*,.,20µM*,6.3µM*,25µM*
Cc1cc(-c2ccc(N=Nc3cc(S(=O)(=O)O)c4ccccc4c3N)c(C)c2)ccc1N=Nc1cc(S(=O)(=O)O)c2ccccc2c1N,13µM*,.,25µM*,.,.
N=C(CC(O)COc1ccccc1-c1ccccc1)N1CCCCC1 (centres undefined),-19%,.,10µM*!,-9%,.
COc1cc([N+](=O)[O-])cc(/C=N/NC(=O)Cn2nccc2C)c1O,4%,.,-3%,1%,13µM*
CN(C)C1C(=O)C(C(N)=O)=C(O)[C@@]2(O)C(=O)C3=C(O)c4c(O)ccc(Cl)c4[C@@H](O)C3C[C@@H]12 (some centres undefined),-8%,.,-12%,.,?
CCCCn1c(Nc2ccccc2)nc2ccccc21,-6%,.,6%,-3%,0%
O=C(N/N=C/c1ccc([N+](=O)[O-])o1)c1cc2c(ccc3ccccc32)o1,-2%,6.3µM*,18%,7.9µM*,?
COc1ccc(S(=O)(=O)NCc2cccs2)cc1,-21%,.,13µM*,-30%,-10%
COc1ccc(C(=O)N/N=C(\C)c2ccc3c(c2)C2C=CCC2C(c2ccccc2)N3)cc1 (centres undefined),-4%,-14%,8%,-9%,20µM*
Cc1sc2nc(SCC(=O)NCc3ccco3)n(-c3ccccc3)c(=O)c2c1C,0%,4%,5%,0%,?
O=C(Cn1ccn(-c2ccc(F)c(F)c2)c(=O)c1=O)NCc1ccccc1,.,.,.,-1%,.
O=c1cc(Nc2ccc3c(c2)OCO3)[nH]c(=O)n1-c1ccc(Br)cc1,-8%,-21%,-5%,-6%,-2%
Cc1cc(/C=C2/NC(=O)N(c3ccccc3)C2=O)c(C)n1C(C)C,-5%,-17%,5%,-6%,22µM*
O=C(c1cc2cc([N+](=O)[O-])ccc2oc1=O)n1cccn1,i,40µM*,-1%,0%,-10%
Cc1ccc(OCC(=O)N/N=C\c2ccc(-c3cccc(C(=O)O)c3)o2)c(C)c1,-2%,5.6µM*,15%,-6%,4%
CCc1ccccc1NC(=O)CCNC(=O)Cn1ccc2ccccc2c1=O,.,.,27%,-8%,.
Cc1ccc(S(=O)(=O)CC(=O)c2ccccc2)cc1,?,1%,11%,-3%,9%
Cc1sc(NC(=O)/C=C/c2ccc3c(c2)OCO3)nc1-c1ccccc1,-14%,1%,21%,-9%,-1%
O=C(O)CCC(=O)NNC(=O)c1cccc(Br)c1,-2%,-5%,-3%,-5%,8%
COCc1cc(C)nc(OCC(=O)N/N=C/c2ccccc2O)c1C#N,i,-24%,2%,-1%,25µM*
CCc1ccc(OCC(=O)N/N=C\c2ccco2)c([N+](=O)[O-])c1,-16%,35µM*,?,-25%,16%
Cc1ccc(NCc2ccccc2OCc2ccccc2F)cc1,-14%,.,-10%,-23%,2%
SMILES,RECQ1 helicase,L3MBTL1 inh,APE1 inh,BLM helicase inh,KDM4E inh
Fc1ccc(-c2noc(-c3ccc4c(c3)CCO4)n2)cc1,-3%,7%,4%,-2%,-29%
O=C(O)c1ccccc1NC(=S)NC(=O)c1sc2ccccc2c1Cl,0%,.,1%,1%,?
CC1CCc2c(sc(NC(=O)COC(=O)c3ccc(O)cc3)c2C#N)C1 (centres undefined),?,-21%,6%,-12%,-23%
COCc1ccc(O)c2ncccc12,-1%,.,0%,-1%,10µM*
CCc1ccc(N2CC(C(=O)N/N=C/c3cc([N+](=O)[O-])ccc3O)CC2=O)cc1 (centres undefined),i,?,-3%,-1%,?
N#Cc1c(N2CCCC2)nc(N)c2c(N)nc(N3CCCC3)cc12,?,?,?,2.8µM*,?
O=C(CNC(=O)c1ccc(OC(F)F)cc1)NCc1ccccn1,.,3%,-4%,.,.
Oc1ccc(COC2CCCC2)c2cccnc12,.,20µM*,8%,.,.
N/C(=N\OC(=O)CCC(=O)O)c1ncc(C(F)(F)F)cc1Cl,i,-13%,-9%,-5%,-4%
COCCCNC(=S)N/N=C/c1ccc(O)cc1O,-6%,?,0%,-7%,18µM*
O=C(CN1C(=O)S/C(=C\c2ccc(Cl)cc2)C1=O)NNC(=O)c1ccccc1O,-8%,-2%,2%,-12%,18µM*
COc1ccc2nc(S(=O)Cc3ncc(C)c(OC)c3C)[nH]c2c1 (centres undefined),1%,-13%,-4%,-4%,25µM*
O=C(COc1cccc2cccnc12)N/N=C/c1ccccc1O,-8%,4%,18%,1%,7.9µM*
Nc1cc(Cl)ccc1N1C(=O)CCC1=O,i,3%,-1%,-4%,-13%
Cc1ccc(NC2=C([N+](=O)[O-])CS(=O)(=O)C2)cc1,-5%,.,-4%,-1%,2%
O=Nc1ccc(O)c2ncccc12,-19%,?,-5%,-15%,25µM*
Cc1ccc(O)c(N=NC2=C(O)CC(C)(C)CC2=O)c1,10%,28µM*,-10%,-6%,0.56µM*
CCC(CC)c1nnc(NC(=O)c2cc([N+](=O)[O-])ccc2N2CCCCC2)s1,-1%,-4%,-2%,-6%,-7%
Oc1ccc(/C=N/NC(=S)Nc2cccnc2)c(O)c1O,3.5µM*,.,0.79µM*,-20%,2.2µM*
COCCn1c(SCCCC(=O)c2ccc(Br)cc2)nnc1-c1ccncc1,-1%,.,-1%,0%,10%
O=C(Cn1cc(S(=O)(=O)c2ccc(Cl)cc2)c(=O)c2ccccc21)Nc1ccc2c(c1)OCO2,.,.,.,-8%,.
Oc1ccc(C=Nc2ccc3ncccc3c2)c(O)c1,?,-5%,1%,-15%,4.5µM*
COc1cc(OC)c(OC)cc1/C=N/Nc1ncnc2c1[nH]c1ccccc12,-1%,11%,4%,22µM*,?
COc1cccc(NS(=O)(=O)c2ccc3[nH]cc(C(=O)N(C)Cc4ccco4)c(=O)c3c2)c1,-16%,.,?,0%,-2%
COC(=O)c1ccccc1-c1ccc(/C=c2\sc3nc4cc(Br)cnc4n3c2=O)o1,.,.,-8%,.,.
COc1ccccc1NC(=O)N(c1c(N)n(Cc2ccccc2)c(=O)[nH]c1=O)C1CCCC1,-10%,8%,-1%,0%,1%

# Screening results deposited in PubChem BioAssay by National Center for Advancing Translational Sciences (NCATS).
